Bioassay records deposited in PubChem by National Center for Advancing Translational Sciences (NCATS).
In the library only some 7% were active in any assay of this set; here they are far more common.
JMJD2A Tudor – JMJD2A Tudor domain (human) inhibition | O75164 | AlphaScreen JMJD2A-Tudor / H3K4me3 peptide binding | Potency, µM (series often up to 114 µM), most hits filed as inhibitors | 390,000 tested, 4.4% active; note: nearly all actives have a fitted effect of over 50% in size
PI5P4K alpha inh – PI5P4K alpha (human) kinase inhibition; P48426; max response, %; AID 652105; PI5P4Kalpha enzyme, ADP-Glo luminescence, 60 min; stronger effect = lower value; 330,000 tested, 1.2% active; active = max response of -50% or lower; inconclusive = between -30% and -50%; inactive = -30% or higher; note: value at the top dose of about 77 µM
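ADP-Glo luminescence end-point read after a 60 min room-temperature kinase reaction of PI5P4Kalpha plus substrate, initiated with ATP at 5 microM final. Buffer: 0.038 M HEPES pH 7.4, EGTA, 0.1% CHAPS, 5% DMSO.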
PLK1 PBD inh – inhibitors of human PLK1 polo-box domain binding. Potency, µM, most hits filed as inhibitors. P53350. Plk1 PBD binding of FITC phosphopeptide, fluorescence polarization. AID 720504. 360,000 tested, 2.8% active; note: series mostly up to about 57 µM; nearly all actives have a fitted effect of over 65% in size
BAZ2B inh – blocks human BAZ2B. Q9UIF8. AlphaScreen BAZ2B-H3K14Ac peptide displacement. Potency, µM (highest dose often 114 µM), hits mostly inhibitors. 360,000 tested, 4.4% active; note: nearly all actives have a fitted effect of over 60% in size
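Multi-concentration screen (max 110 uM) measuring displacement of acetylated histone H3 peptide from BAZ2B by AlphaScreen, using 50 nM protein, 50 nM peptide and 10 ug/mL streptavidin donor plus Ni-chelate acceptor beads.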
HP1b binding inh – blocks HP1-beta chromodomain binding to methylated histone tails; P83916; AlphaScreen HP1-beta / biotin-H3K9me3 peptide binding; Potency, µM (doses to about 114 µM), usual class: inhibitors; 390,000 tested, 0.56% active; note: nearly all actives have a fitted effect of over 70% in size
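Compound inhibition of the preformed complex between 50 nM HP1-beta and 50 nM biotinylated H3K9me3 peptide was read by AlphaScreen. Buffer was PBS pH 7.4 with 0.01% Tween-20. Incubations ran 30 min at room temperature, with 10 ug/mL donor/acceptor beads.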
KAT2A inh – GCN5L2 (KAT2A) acetyltransferase inhibition; AID 504327; 390,000 tested, 0.21% active; Q92830; GCN5L2 HAT assay, ThioGlo1 CoA-SH fluorescence; Potency, µM (titrated, usually from 58.9 µM), most hits filed as inhibitors
Target sequence (Q92830 whole entry, looked up): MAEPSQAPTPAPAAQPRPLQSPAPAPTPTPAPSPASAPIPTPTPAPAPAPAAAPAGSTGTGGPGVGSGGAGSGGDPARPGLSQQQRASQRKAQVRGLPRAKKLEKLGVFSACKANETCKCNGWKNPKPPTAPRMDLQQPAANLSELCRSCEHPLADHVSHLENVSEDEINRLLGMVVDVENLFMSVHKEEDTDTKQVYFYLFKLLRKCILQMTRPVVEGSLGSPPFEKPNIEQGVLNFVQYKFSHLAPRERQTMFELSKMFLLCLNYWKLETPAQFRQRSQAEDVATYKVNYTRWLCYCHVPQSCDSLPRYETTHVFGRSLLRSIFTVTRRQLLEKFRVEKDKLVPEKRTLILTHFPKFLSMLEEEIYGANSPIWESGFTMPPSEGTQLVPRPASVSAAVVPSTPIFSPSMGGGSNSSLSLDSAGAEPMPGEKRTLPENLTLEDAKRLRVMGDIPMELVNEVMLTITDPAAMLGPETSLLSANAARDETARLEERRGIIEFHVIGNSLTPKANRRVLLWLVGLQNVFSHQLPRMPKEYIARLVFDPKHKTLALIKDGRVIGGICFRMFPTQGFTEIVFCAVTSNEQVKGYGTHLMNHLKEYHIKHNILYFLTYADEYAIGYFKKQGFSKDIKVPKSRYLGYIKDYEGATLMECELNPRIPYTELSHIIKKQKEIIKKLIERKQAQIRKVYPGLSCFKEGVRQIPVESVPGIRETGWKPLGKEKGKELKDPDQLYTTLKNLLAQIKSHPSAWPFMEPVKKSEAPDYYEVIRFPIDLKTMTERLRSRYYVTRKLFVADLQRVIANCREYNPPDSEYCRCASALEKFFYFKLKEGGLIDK
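Titration-based screen in which CoA formation is detected via maleimide probe ThioGlo1 (50uM) turning fluorescent on thiol reaction; substrates H3(1-25) 75uM and acetyl-CoA 70uM, GCN5L2 20nM, 20 min incubation at room temperature.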
ADP-Glo interf – interferes with ADP-Glo detection without enzyme present; shares compounds with PI5P4K alpha inh; ADP-Glo detection counter-screen, luciferase luminescence, no enzyme; Potency, µM (titrated, usually from 76.9 µM), actives largely listed as inhibitors; 1,100 tested, under 10 active
Hits are given with their value; i = inactive; ? = inconclusive; nt = no result shown; [ ] = remark or other dose. Unless noted, calls come from the whole dose curve; as a rule, active = well fitted curve in the direction sought with a large enough effect; inconclusive = small, poorly fitted or top-dose-only effect, or another doubt; inactive = no such curve, though single readings can be large; an effect the other way counts as inactive or inconclusive.

SMILES	JMJD2A Tudor	PI5P4K alpha inh	PLK1 PBD inh	BAZ2B inh	HP1b binding inh	KAT2A inh	ADP-Glo interf
CN(CC(=O)Nc1c(Cl)cccc1Cl)C(=O)c1cccc(-n2cccc2)c1	14µM	-78	?	35µM	32µM	i	i
O=C(COc1cccc2ccccc12)Nc1ccc(Cl)cc1C(=O)O	i	-54	27µM	i	i	i	i
Cc1ccc(NS(=O)(=O)c2ccc(Cl)cc2)cc1C	i	nt	nt	nt	nt	nt	nt
CCc1ccc(S(=O)(=O)c2nnn3c2nc(NCc2cccc(OC)c2)c2cc(Cl)ccc23)cc1	i	nt	nt	i	i	i	nt
O=C(NCc1ccccc1)c1cc2ccc(O)cc2oc1=O	?	-66	19µM	i	i	i	i
S=C(S)O[C@@H]1C[C@@H]2C[C@H]1[C@@H]1CCC[C@H]21	nt	nt	nt	nt	nt	i	nt
O=C(CC1N=C2c3ccccc3N=C(SCc3cccc(Cl)c3)N2C1=O)NCCc1ccccc1 (centres undefined)	i	nt	nt	i	i	i	nt
CSc1nc2ccc3nc(NC(=O)c4ccc(C)cc4)sc3c2s1	i	i	i	i	i	i	nt
O=C1CCC(C(=O)Nc2ccc([N+](=O)[O-])cc2)N1 (centres undefined)	i	-54	i	i	i	i	i
CC1(C(=O)NCCc2ccccc2)Cc2c(-c3cccc(C(N)=O)c3)ccnc2O1 (centres undefined)	nt	i	i	nt	nt	nt	nt
COc1ccc(C(=O)N2CCN(c3ccc(C)cc3C)CC2)cc1OC	i	i	i	i	i	i	nt
O=C(CSc1nnc(-c2cccc(Cl)c2)o1)N1CCc2ccccc21	i	nt	nt	i	i	i	nt
Cc1ccc(C(=O)Nc2c3c(nn2C(C)(C)C)CS(=O)(=O)C3)cc1[N+](=O)[O-]	i	i	i	i	i	i	nt
COc1ccc(NC(=O)CN(C)C(=O)c2cc(-c3ccco3)nc3ccccc23)cc1	14µM	-74	?	32µM	45µM	20µM	i
O=S(=O)(Nc1cccc(-c2ccc(N3CCOCC3)nn2)c1)c1ccc(F)cc1F	i	nt	nt	i	i	i	nt
Cc1cccc(C)c1NC(=O)CN1CCN(C(=O)c2ccc(OCc3cn4ccccc4n3)cc2)CC1	i	i	i	nt	i	i	nt
CC(C)CCn1c(SCC(=O)NC2CCS(=O)(=O)C2)nc2cc(Cl)ccc2c1=O (centres undefined)	?	i	i	i	i	i	nt
CCN(C[C@H]1N[C@@](CC)(C(=O)OC)[C@H]2C(=O)N(C)C(=O)[C@@H]12)C(=O)NC(C)C	i	i	i	nt	i	i	nt
Cc1ccc(C)c(NC(=O)CN(C)C(=O)c2cccc(Oc3ccccc3)c2)c1	i	i	i	nt	i	i	nt
COc1ccccc1N(CC(=O)NCc1ccco1)S(=O)(=O)c1ccc(C)cc1	35µM	-80	27µM	45µM	45µM	i	i
COC(=O)C1CCN(C(=O)c2cc(-c3ccco3)nc3ccccc23)CC1	28µM	-82	30µM	nt	?	8.9µM	i
O=c1oc(-c2ccccc2)nc2sc3c(c12)CCC3	i	-54	i	50µM	i	?	i
Cc1ccc(-c2csc(NC(=O)Cc3ccc(F)cc3)n2)o1	i	-56	24µM	i	?	i	i
CCC(C)n1c(SCC(=O)Nc2ccc3[nH]c(=O)[nH]c3c2)nc2ccccc2c1=O (centres undefined)	i	-50	i	i	i	i	i
COc1ccccc1N1CCN(C(=O)c2ccc(C(C)(C)C)cc2)CC1	3.2µM	-62	2.7µM	i	i	i	i
COC(=O)c1ccc2c(c1O)C(=O)c1ccccc1C2=O	?	i	i	?	i	i	nt
CCn1nc(CC(=O)Nc2nnc(CC(=O)N3CCOCC3)s2)c2ccccc2c1=O	i	i	i	i	i	i	i
COc1cc(C(=O)Nc2scc(-c3ccc(C)cc3)c2C(=O)O)cc(OC)c1OC	i	-85	i	i	i	i	i
